# According to PubChem BioAssay AID2016 (NMMLSC, 2009):
# Screen size: about 330,000 compounds; about 1,700 (0.52%) were called active.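 Rule for the calls: active = GFP response versus DMSO above a set limit, roughly screen mean plus 3 SD (cut at about 180% in these data); inconclusive = fewer than 70 cells counted for a yeast strain; inactive = the rest.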 Many of the other results were omitted from the sample, so actives are more common in it than they were.
# Assay: TOR pathway GLN3 branch reporter MEP2-GFP changes – S. cerevisiae, multiplex flow cytometry, MLPCN library, primary screen (AID 2016);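 note: median GFP fluorescence of the barcode-gated MEP2-GFP cells per well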
# Details: S. cerevisiae MEP2-GFP strain, 3 h, at 10 µM, active compounds read high, 100% = DMSO control level
row,Compound,GFP response vs DMSO
1,Cc1nn(C)c(C)c1C(C)NC(=O)c1ccc(OC2CCN(Cc3ccccn3)CC2)cc1 (configuration not stated),111% (inactive)
2,COc1ccc(C(=O)NC(=S)NNC(=O)c2c(-c3ccccc3)noc2C)cc1,113% (inactive)
3,O=C(CNC(=O)c1ccccc1)Oc1ccc([N+](=O)[O-])cc1,109% (inactive)
4,CCC(=C/c1sc2ccc3ccccc3c2[n+]1C)/C=C1\Sc2ccc3ccccc3c2N1C,285% (active)
5,CC(C)(C)c1ccc(C(CC(=O)O)NS(=O)(=O)Cc2ccccc2)cc1 (configuration not stated),98.8% (inactive)
6,Cc1ccc(SCCSc2ncccn2)cc1,106% (inactive)
7,O=C(Nc1ccc(Br)c2cccnc12)c1ccc(Cn2cc([N+](=O)[O-])cn2)o1,97.1% (inactive)
8,CSc1ccc(C#N)cc1NC(=O)c1cccc(Cl)c1,102% (inactive)
9,COc1cc(CN2CCCC(C(=O)c3ccc(SC)cc3)C2)cc(Cl)c1O (configuration not stated),596% [may fluoresce violet] (active)
10,CC(=O)NCC(=O)N1CCC(n2nccc2NC(=O)CCCc2ccccc2)CC1,95.6% (inactive)
11,O=c1c2c(nc3nc[nH]n13)CCC2,532% [may fluoresce violet] (active)
12,CC12CCC(=O)N1C(C(=O)NCCN1C(=O)S/C(=C\c3ccccc3F)C1=O)CS2 (configuration not stated),107% (inactive)
13,O=C(Nc1cccnc1Cl)c1cc(-c2cccc(Cl)c2)on1,103% (inactive)
14,O=C(NCc1ccncc1)C1CCN(C(=O)c2cccc(Cl)c2)CC1,465% [may fluoresce violet] (active)
15,COc1ccc(C(=O)NC2CC2)cc1OC1CCN(Cc2ccc(SC)cc2)CC1,112% (inactive)
16,C/C(Cl)=C\Cn1c(Nc2cccc(C)c2)nc2c1c(=O)n(C)c(=O)n2C,91.5% (inactive)
17,CCCN(CCC)CC(O)COc1ccccc1C(=O)Nc1ccccc1 (configuration not stated),107% (inactive)
18,Cc1c(C(=O)Nc2cccc(-c3nnc4n3CCCCC4)c2)oc2ccccc12,104% (inactive)
19,CCCN1C(=O)C(NC(C)=O)c2cc(OC)ccc21 (configuration not stated),107% (inactive)
20,Brc1ccccc1C1Nc2cccc3cccc(c23)N1,104% (inactive)
21,Cc1cc(NC(=O)CCC(=O)N(CC(=O)NC2CCCC2)c2ccc(F)cc2)no1,101% (inactive)
22,COc1ccc(C(=O)NN(C)c2nc(-c3ccccc3)cc(C)c2S(C)(=O)=O)cc1,287% [may fluoresce violet] (active)

row,Compound,GFP response vs DMSO
1,CC(=O)N(C)c1ccc(NC(=O)C(F)(F)F)cc1,100% (inactive)
2,O=C(NCC(F)(F)F)Nc1nnc(C(F)(F)F)s1,90.6% (inactive)
3,Cn1c(CCC(=O)OCC(=O)NCc2ccccc2Cl)nc(=O)c2ccccc21,99.4% (inactive)
4,Cc1cccc(C)c1NC(=O)CS(=O)CC(=O)N1CCN(c2ccccc2)CC1 (configuration not stated),102% (inactive)
5,Cc1ccc(-c2csc(NC(=O)Cn3[nH]c(=O)c4ccccc4c3=O)n2)cc1,102% (inactive)
6,Cc1ccc(Nc2nc(C)cc(C)c2C(N)=O)cc1,209% [may fluoresce violet] (active)
7,Nc1nnc(SCC(=O)OCc2ccc(Cl)c(Cl)c2)s1,95.3% (inactive)
8,Cc1cc(C)c(S(=O)(=O)NCCCN2CCOCC2)cc1Br,103% (inactive)
9,CC(C)(C)C(=O)/C(C#N)=C/c1ccc(O)cc1,95.4% (inactive)
10,O=S(=O)(NCC1CN(S(=O)(=O)c2ccc3c(c2)OCCO3)C1)c1c(F)cccc1F,103% (inactive)
11,COc1cc(C(=O)Nc2cc(C(F)(F)F)ccc2N2CCOCC2)ccc1O,106% (inactive)
12,Cc1cc(=O)oc2cc(NC(=O)C(C)Oc3ccccc3)ccc12 (configuration not stated),99.1% (inactive)
13,NC(=O)c1nsc(C(=O)N(CCCN2CCOCC2)C(C(=O)NC2CCCCC2)c2ccc(Cl)cc2)c1N (configuration not stated),238% [may fluoresce violet] (active)
14,O=C(CS(=O)(=O)c1cn(Cc2cccc(F)c2)c2ccccc12)N1CCCCC1,236% [may fluoresce violet] (active)
15,CCN(CC(=O)NC(=O)NCc1ccccc1)Cc1nc2ccccc2c(=O)[nH]1,98.5% (inactive)
16,Cc1cccc[n+]1CC(=O)c1ccccc1,113% (inactive)
17,O=C(CS(=O)(=O)c1cn(Cc2ccc(Cl)cc2)c2ccccc12)N1CCOCC1,91.9% (inactive)
18,Nc1nc(SCC(=O)Nc2ccc(Cl)c([N+](=O)[O-])c2)n[nH]1,106% (inactive)
19,Cc1ccc(S(=O)(=O)N(Cc2cc3ccccc3[nH]c2=O)CC2CCCO2)cc1 (configuration not stated),195% [may fluoresce violet] (active)
20,Cc1nn(Cc2ccccc2)c(C)c1NS(=O)(=O)c1ccccc1,111% (inactive)
21,CCC(C)(C)NC(=O)C(c1ccc(O)cc1)N(C(=O)Cn1nnc2ccccc21)c1ccc(NC(C)=O)cc1 (configuration not stated),93.5% (inactive)
22,Cc1ccc(C2(C)NC(=O)N(CC(=O)N3CC(=O)Nc4ccccc43)C2=O)cc1 (configuration not stated),95% (inactive)

row,Compound,GFP response vs DMSO
1,CN(C)C(=O)c1cccn(Cc2cccc(C(F)(F)F)c2)c1=O,97.2% (inactive)
2,CCC(C)(C)NC(=O)C(c1cccn1C)N(Cc1ccc(C)cc1)C(=O)Cn1nnc2ccccc21 (configuration not stated),200% [may fluoresce violet] (active)
3,CC(C)CC(CO)N1CCN(C(=O)c2ccc(Cl)cc2Cl)CCC1=O (configuration not stated),96.1% (inactive)
4,Cc1cc(C)n(-c2ccc(NC(=O)C3CCCCN3C(=O)c3cccs3)cc2)n1 (configuration not stated),92.9% (inactive)
5,COCCn1c(C)cc(C(=O)CSc2nnc(C3CC3)n2C2CC2)c1C,101% (inactive)
6,CC(=N\NC(=O)c1cc(Br)ccc1O)/C(=N/O)C(=O)Nc1ccccc1,102% (inactive)
7,O=C(N/N=C/c1cccnc1)c1ccc(NC(=O)c2ccc(F)cc2)cc1,99.6% (inactive)
8,CCN(C[C@H]1N[C@@](Cc2ccccc2)(C(=O)OC)[C@H]2C(=O)N(Cc3ccccc3)C(=O)[C@@H]12)C(=O)c1ccc(C)cc1,84.7% (inactive)
9,CCOC(=O)N1CCN(C(=O)CNC(=O)Cc2ccc(Cl)cc2)CC1,106% (inactive)
10,Cc1ccccc1NC(=O)C1CCCN(C(=O)NCc2ccccc2)C1 (configuration not stated),105% (inactive)
11,CCOC(=O)c1c(NC(=O)CSc2nnc(CN3CCOCC3)n2C)sc2c1CCCC2,99.8% (inactive)
12,O=C(c1ccccc1)N1CCN(c2ccc([N+](=O)[O-])c(NCc3ccco3)c2)CC1,102% (inactive)
13,CC1CC(NC(=O)/C(C#N)=C/c2ccc[nH]2)CC(C)(C)C1 (configuration not stated),90.7% (inactive)
14,COc1ccc(-n2nnnc2SCc2nc(N)nc(N3CCOCC3)n2)cc1,283% [may fluoresce violet] (active)
15,CCOc1ccccc1NC(=O)C12CC3CC(C1)CC(c1ccc(C)cc1)(C3)C2,97.6% (inactive)
16,O=C(COc1ccc(Cl)cc1)Nc1ccccc1CO,98.3% (inactive)
17,CCc1ccccc1OCC(=O)Nc1ccc2c(c1)OCCO2,366% [may fluoresce violet] (active)
18,COc1cccc(-n2c(SCC(=O)NC3CCS(=O)(=O)C3)nc3ccccc3c2=O)c1 (configuration not stated),109% (inactive)
19,COC(=O)/C(=C\Nc1ccccc1)NC(=O)c1ccc(Cl)cc1Cl,91.1% (inactive)
20,Nc1c(C(=O)c2cccs2)sc2nsc(SCCN3CCCCC3)c12,221% (active)
21,COc1ccc(CNC(=O)CN(C(=O)c2csnn2)c2cnc3ccccc3c2)cc1,102% (inactive)
22,Cc1ccc(CCNC(=O)c2ccc3nc4ccccc4c(=O)n3c2)cc1,112% (inactive)

row,Compound,GFP response vs DMSO
1,COc1cc(C)c(Cl)cc1S(=O)(=O)n1ccnc1,92% (inactive)
2,O=c1c(-c2cccc(Cl)c2)c[nH]n1-c1ccccc1,193% [may fluoresce violet] (active)
3,CC(C)(C)NC(=O)C(c1ccco1)N(Cc1ccc2c(c1)OCO2)C(=O)Cn1nnc2ccccc21 (configuration not stated),101% (inactive)
4,CCOC(=O)C1CCN(C(=O)C2CCN(S(=O)(=O)CC)CC2)CC1,98.5% (inactive)
5,Cc1cc(C)cc(N(CC(=O)NC2CCCC2)C(=O)CCC(=O)Nc2cc(C)on2)c1,327% [may fluoresce violet] (active)
6,CC(=O)Nc1ccc(Nc2cc(C)nc(Nc3ccc(NC(C)=O)cc3)n2)cc1,92% (inactive)
7,O=C(c1ccncc1)c1ccc([N+](=O)[O-])cc1,90.2% (inactive)
8,O=C(CN1C(=O)c2cccnc2Oc2ccc(Cl)cc21)Nc1ccc(F)cc1,105% (inactive)
9,CCOC(=O)C1CCN(c2c(Nc3cc(C)cc(C)c3)c(=O)c2=O)CC1,115% (inactive)
10,COc1ccc(CC(NC(C)=O)C(=O)NC2CCN(C(=O)c3ccc(OC)c(OC)c3)CC2)cc1OC (configuration not stated),95.1% (inactive)
11,CCc1noc(C)c1C(=O)NNC(=O)c1ccc(F)cc1,100% (inactive)
12,Cc1ccc2c(c1)N(CC(=O)NCCc1ccc(Cl)cc1)C(=O)c1cccnc1O2,110% (inactive)
13,CCc1ccc(OCC2c3cc(OC)c(OC)cc3CCN2C(C)=O)cc1 (configuration not stated),269% [may fluoresce violet] (active)
14,COc1ccc(N2C(=O)CCC(C(=O)N(C)C3CCCCC3)C2c2ccc(OC)c(OC)c2)cc1 (configuration not stated),99.1% (inactive)
15,O=C(COC(=O)/C=C/c1cccc(Cl)c1)NCCc1ccccc1,114% (inactive)
16,Cc1c(-c2ccccc2)cn2c1-c1ccc(C)n1CC2,106% (inactive)
17,O=C(N/N=C/c1ccc(Cl)c(Cl)c1)c1ccc2nc[nH]c2c1,97.5% (inactive)
18,Cc1ccc(OCC(=O)Nc2ccc(N3CCN(C(=O)c4ccco4)CC3)cc2)c(C)c1,229% [may fluoresce violet] (active)
19,Cc1noc(C)c1CCC(=O)N1CCCC(CO)(Cc2ccccc2)C1 (configuration not stated),96.4% (inactive)
20,O=C(COC(=O)c1ccc(O)cc1O)c1ccc2c(c1)OCCO2,110% (inactive)
21,CCOc1ncccc1C(=O)OCC(=O)N1c2ccccc2CC1C (configuration not stated),92.2% (inactive)
